In PubChem BioAssay (Tox21):
Values joined by “and” are separate entries in the source; they are usually repeats but may differ in a detail not shown here. Identical values can stand only once. Results filed as inconclusive are left out. Active and inactive are the calls of the source. Unless noted, calls follow the shape of the dose curve; as a rule, active = well fitted curve in the direction sought with a large enough effect in the repeat runs; inconclusive = weak or mixed curves; inactive = no such curve, though single readings can be large; an effect the other way counts as inactive or inconclusive.

Key:
[1] = qHTS assay to test for compound auto fluorescence at 535 nm (green) in HEK293 cells (AID 720680)
[2] = qHTS assay to test for compound auto fluorescence at 460 nm (blue) in HEK293 cell free culture (AID 720681)
Method in brief: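 Blue fluorescence (Ex 405/Em 460 nm, triamterene-equivalent) was read immediately after pin transfer of compound or DMSO into medium (DMEM, 10% FBS) without cells.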

[3] = qHTS assay to test for compound auto fluorescence at 535 nm (green) in HEK293 cell free culture (AID 720682)
Method in brief: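 Green-channel intensity (Ex/Em 485/535 nm) was recorded from compound-treated wells containing only DMEM with 10% FBS. Fluorescein provided the equivalency standard.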

[4] = qHTS assay to test for compound auto fluorescence at 590 nm (red) in HEK293 cell free culture (AID 720683)
Method in brief: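 Red-channel autofluorescence of compounds in culture medium (DMEM, 10% FBS), no cells, measured at 540/590 nm. Rose Bengal sodium is the reference fluorophore for equivalence.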

[5] = qHTS assay to test for compound auto fluorescence at 590 nm (red) in HepG2 cell free culture (AID 720684)
Method in brief: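 Cell-free; medium MEM + 10% FBS; compound or DMSO added by pintool; read Ex 540/Em 590 nm; Rose Bengal sodium as red reference fluorophore.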

[6] = qHTS assay to test for compound auto fluorescence at 460 nm (blue) in HepG2 cell free culture (AID 720685)
Method in brief: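 Cell-free plates of MEM plus 10% FBS received 23 nL compound or DMSO vehicle; blue-channel (405/460 nm) intensity scored against triamterene as reference fluorophore.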

[7] = qHTS assay to test for compound auto fluorescence at 535 nm (green) in HepG2 cell free culture (AID 720686)
[8] = qHTS assay to test for compound auto fluorescence at 460 nm (blue) in HepG2 cells (AID 720687)
Method in brief: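 Blue-channel autofluorescence (Ex/Em 405/460 nm, triamterene-equivalent) was measured after 1 hr compound exposure at 37 C, 5% CO2. Cells were HepG2, plated overnight at 37 C in MEM plus 10% FBS.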

[9] = qHTS assay to identify small molecule antagonists of the glucocorticoid receptor (GR) signaling pathway - cell viability counter screen (AID 720693); also: nearly all actives have a fitted effect of over 55% in size; also: potency is read from the fitted curve at half-maximal effect
[10] = qHTS assay for identifying genotoxic compounds that show differential cytotoxicity against isogenic chicken DT40 cell lines with known DNA damage response pathways - wild type cell line (AID 743012); also: nearly all actives have a fitted effect of over 60% in size; also: potency is read from the fitted curve at half-maximal effect
Method in brief: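 Viability of DNA repair-proficient chicken DT40 cells was assessed by CellTiter-Glo luminescence following 40 h compound exposure at 37 C/5% CO2.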

[11] = qHTS assay for identifying genotoxic compounds that show differential cytotoxicity against isogenic chicken DT40 cell lines with known DNA damage response pathways - Rev3 mutant cell line (AID 743014); also: nearly all actives have a fitted effect of over 55% in size; also: potency is read from the fitted curve at half-maximal effect
[12] = qHTS assay for identifying genotoxic compounds that show differential cytotoxicity against isogenic chicken DT40 cell lines with known DNA damage response pathways - Rad54/Ku70 mutant cell line (AID 743015); also: nearly all actives have a fitted effect of over 60% in size; also: potency is read from the fitted curve at half-maximal effect
[13] = qHTS assay to identify small molecule antagonists of the androgen receptor (AR) signaling pathway - cell viability counter screen (AID 743033; also: nearly all actives have a fitted effect of over 45% in size)
[14] = target: Androgen receptor (Homo sapiens) (UniProt P10275); test: qHTS assay to identify small molecule antagonists of the androgen receptor (AR) signaling pathway (AID 743035; active = well fitted inhibition curve with a large enough effect in the signal ratio in the repeat runs, not every such curve was filed as active; the % refers to the signal ratio)
Method in brief: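 Reporter HEK293 cells were exposed to compounds and R1881 overnight (16 h, 37C); beta-lactamase activity was then quantified by FRET fluorescence.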

[15] = target: Androgen receptor (Homo sapiens) (UniProt P10275); test: qHTS assay to identify small molecule agonists of the androgen receptor (AR) signaling pathway (AID 743036; active = well fitted activation curve with a large enough effect in the signal ratio in the repeat runs, with a control signal flat, not every such curve was filed as active; the % refers to the signal ratio)
Method in brief: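 Cell-based FRET reporter assay: HEK293 line with a UAS-beta-lactamase construct, compounds added in DMSO, 16 h exposure at 37C, then 2 h substrate step at room temperature and fluorescence intensity read.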

[16] = target: Androgen receptor (Homo sapiens) (UniProt P10275); test: qHTS assay to identify small molecule agonists of the androgen receptor (AR) signaling pathway using the MDA cell line (AID 743040; also: nearly all actives have a fitted effect of over 20% in size)
Method in brief: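 Luciferase agonist assay: 16 h compound exposure at 37C without CO2 in MDA-kb2 AR-luc cells, whose MMTV promoter responds to both AR and GR. Luminescence measured after 30 min room-temperature incubation with ONE-Glo.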

[17] = qHTS assay to identify small molecule antagonists of the androgen receptor (AR) signaling pathway using the MDA cell line - cell viability counter screen (AID 743041; also: nearly all actives have a fitted effect of over 45% in size)
Method in brief: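 Viability read by CellTiter-Fluor fluorescence in the same wells as the antagonist screen, added after 15.5 h of a 16 h, 37C exposure. Human breast carcinoma MDA-kb2 AR-luc cells, compounds co-dosed with agonist R1881.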

[18] = target: Glucocorticoid receptor (Homo sapiens) (UniProt P04150); test: qHTS assay to identify small molecule antagonists of the glucocorticoid receptor (GR) signaling pathway (AID 720692; active = well fitted inhibition curve with a large enough effect in the signal ratio in the repeat runs, not every such curve was filed as active; the % refers to the signal ratio)
Method in brief: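 In a 1536-well cell format, compounds were added 4 h after seeding GR-bla HeLa cells, together with dexamethasone at 5 nM final; reporter activity was measured by FRET-substrate fluorescence following 18 h at 37 C.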

[19] = target: Androgen receptor (Homo sapiens) (UniProt P10275); test: qHTS assay to identify small molecule antagonists of the androgen receptor (AR) signaling pathway using the MDA cell line (AID 743042; also: nearly all actives have a fitted effect of over 55% in size)
Method in brief: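 Antagonist mode: compounds plus R1881 agonist added to MDA-kb2 AR-luc cells, incubated 16 h at 37C. Luciferase reporter luminescence quantified, with multiplexed CellTiter-Fluor readout for cell viability.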

[20] = target: Glucocorticoid receptor (Homo sapiens) (UniProt P04150); test: qHTS assay to identify small molecule agonists of the glucocorticoid receptor (GR) signaling pathway (AID 720691; active = well fitted activation curve with a large enough effect in the signal ratio in the repeat runs, not every such curve was filed as active; the % refers to the signal ratio); conditions: GR-bla HeLa, beta-lactamase reporter ratio, 18 h; activation: at 62.4 µM (top of the series) unless noted
Method in brief: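 Compounds in DMSO, alongside positive controls, were added to GR-bla HeLa reporter cells and incubated 18 h at 37 C; GRE-driven beta-lactamase was detected by fluorescence after 2 h with FRET substrate at room temperature.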

Measured: Potency

Sequence of Glucocorticoid receptor (Homo sapiens) (P04150 whole entry, looked up): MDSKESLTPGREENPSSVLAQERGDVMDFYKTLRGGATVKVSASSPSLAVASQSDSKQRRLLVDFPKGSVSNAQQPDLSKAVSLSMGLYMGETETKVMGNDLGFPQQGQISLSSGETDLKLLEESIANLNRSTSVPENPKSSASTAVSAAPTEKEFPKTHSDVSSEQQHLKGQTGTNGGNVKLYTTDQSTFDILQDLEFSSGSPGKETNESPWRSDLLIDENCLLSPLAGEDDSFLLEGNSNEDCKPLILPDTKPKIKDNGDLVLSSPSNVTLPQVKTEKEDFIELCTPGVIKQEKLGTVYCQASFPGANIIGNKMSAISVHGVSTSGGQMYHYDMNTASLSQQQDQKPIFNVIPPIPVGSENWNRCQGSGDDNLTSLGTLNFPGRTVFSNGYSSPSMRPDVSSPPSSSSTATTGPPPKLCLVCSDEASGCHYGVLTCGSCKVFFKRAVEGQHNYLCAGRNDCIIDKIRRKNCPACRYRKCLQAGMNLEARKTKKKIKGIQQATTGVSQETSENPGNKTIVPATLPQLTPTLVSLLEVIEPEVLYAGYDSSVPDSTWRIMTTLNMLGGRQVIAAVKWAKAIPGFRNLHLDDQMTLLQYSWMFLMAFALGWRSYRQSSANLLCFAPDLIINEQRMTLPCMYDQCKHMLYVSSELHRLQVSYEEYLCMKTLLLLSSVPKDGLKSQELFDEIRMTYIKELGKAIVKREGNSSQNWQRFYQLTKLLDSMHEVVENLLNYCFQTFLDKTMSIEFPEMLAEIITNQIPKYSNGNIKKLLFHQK
Sequence of Androgen receptor (Homo sapiens) (P10275 whole entry, looked up): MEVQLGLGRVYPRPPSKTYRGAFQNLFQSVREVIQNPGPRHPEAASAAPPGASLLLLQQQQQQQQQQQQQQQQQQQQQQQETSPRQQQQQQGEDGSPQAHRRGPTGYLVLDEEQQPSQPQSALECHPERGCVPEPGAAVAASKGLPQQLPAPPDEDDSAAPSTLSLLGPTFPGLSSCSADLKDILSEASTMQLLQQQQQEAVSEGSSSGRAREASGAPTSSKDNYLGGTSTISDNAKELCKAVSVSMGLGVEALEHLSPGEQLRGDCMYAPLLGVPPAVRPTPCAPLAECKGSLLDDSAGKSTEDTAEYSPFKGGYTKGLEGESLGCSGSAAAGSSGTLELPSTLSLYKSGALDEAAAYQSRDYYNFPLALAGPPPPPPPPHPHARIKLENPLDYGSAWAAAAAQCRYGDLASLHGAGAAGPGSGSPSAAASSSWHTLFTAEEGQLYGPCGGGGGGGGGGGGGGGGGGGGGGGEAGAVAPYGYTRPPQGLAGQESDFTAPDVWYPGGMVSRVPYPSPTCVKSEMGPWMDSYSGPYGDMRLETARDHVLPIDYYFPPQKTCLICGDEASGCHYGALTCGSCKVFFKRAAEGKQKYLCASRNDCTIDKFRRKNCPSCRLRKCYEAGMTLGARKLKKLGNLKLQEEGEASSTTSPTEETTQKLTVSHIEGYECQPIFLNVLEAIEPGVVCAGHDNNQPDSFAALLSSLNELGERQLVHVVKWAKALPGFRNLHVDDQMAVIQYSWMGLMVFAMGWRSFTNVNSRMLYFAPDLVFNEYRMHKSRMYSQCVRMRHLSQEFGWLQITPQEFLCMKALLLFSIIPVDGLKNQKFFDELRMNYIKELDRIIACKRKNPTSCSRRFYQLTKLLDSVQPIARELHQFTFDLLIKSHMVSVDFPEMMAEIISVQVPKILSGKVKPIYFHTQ

Nc1c(S(=O)(=O)O)cc(Br)c2c1C(=O)c1ccccc1C2=O
inactive: [1] | [2] | [3] | [4] | [5] | [6] | [7] | [8] | [9] | [10] | [11] | [12] | [13]

O=[N+]([O-])c1cc(N(CCO)CCO)ccc1NCCO
inactive: [1] | [2] | [3] | [4] | [5] | [6] | [7] | [8] | [13] | [14] | [15] | [16]

CC(=O)CCc1ccccc1
inactive: [1] | [2] | [3] | [4] | [5] | [6] | [7] | [8] | [9] | [10] | [11] | [12] | [13] | [17]

O=S(=O)(O)CCS
inactive: [1] | [2] | [3] | [4] | [5] | [6] | [7] | [8] | [9] | [10] | [11] | [12] | [13]

CC#C[C@]1(O)CC[C@H]2[C@@H]3CCC4=CC(=O)CCC4=C3[C@@H](c3ccc(N(C)C)cc3)C[C@@]21C
active: [9] 5.35 µM | [10] 5.96 µM and 30.6 µM | [11] 9.44 µM and 48.6 µM | [12] 5.96 µM and 21.7 µM
inactive: [1] | [2] | [3] | [4] | [5] | [6] | [7] | [8]

CCCCC/C=C\C/C=C\CCCCCCCC(=O)OC
active: [10] 30.6 µM | [11] 30.6 µM | [12] 21.7 µM
inactive: [1] | [2] | [3] | [4] | [5] | [6] | [7] | [8] | [9] | [13]

Cc1ccc(N)c(S(=O)(=O)O)c1
inactive: [1] | [2] | [3] | [4] | [5] | [6] | [7] | [8] | [18] | [10] | [11] | [12] | [13] | [17]

C=C1C2CCC(C2)C1(C)C (stereo not given)
inactive: [1] | [2] | [3] | [4] | [5] | [6] | [7] | [8] | [9] | [10] | [11] | [12] | [13]

Cn1c([N+](=O)[O-])cnc1COC(N)=O
inactive: [1] | [2] | [3] | [4] | [5] | [6] | [7] | [8] | [9] | [10] | [11] | [12] | [13]

COC(=O)Nc1nc2ccc(Sc3ccccc3)cc2[nH]1
inactive: [1] | [2] | [3] | [4] | [5] | [6] | [7] | [8] | [9] | [13] | [17]
active: [10] 403 nM and 217 nM | [11] 285 nM and 217 nM | [12] 403 nM and 386 nM

OCC1CCCO1 (stereo not given)
inactive: [1] | [2] | [3] | [4] | [5] | [6] | [7] | [8] | [10] | [11] | [12] | [13] | [15] | [16] | [17] | [19]

CS(=O)(=O)c1ccc([C@@H](O)[C@@H](CO)NC(=O)C(Cl)Cl)cc1
inactive: [1] | [2] | [3] | [4] | [5] | [6] | [7] | [8] | [9] | [13] | [17]
active: [10] 4.52 µM and 4.92 µM | [11] 7.17 µM and 4.38 µM | [12] 7.17 µM and 4.92 µM

CCCCCCC(C)(C)S
inactive: [1] | [2] | [3] | [4] | [5] | [6] | [7] | [8] | [18] | [10] | [11] | [12] | [13]

CC(C)Cc1ccccc1
inactive: [1] | [2] | [3] | [5] | [6] | [7] | [8] | [20] | [18] | [9] | [10] | [11] | [12] | [13]

COC(=O)c1ccccc1O
inactive: [1] | [2] | [3] | [4] | [5] | [6] | [7] | [8] | [10] | [11] | [12] | [13] | [17]

Clc1ccc(Cl)c(Cl)c1Cl
inactive: [1] | [2] | [3] | [5] | [6] | [7] | [8] | [20] | [18] | [9] | [10] | [11] | [12] | [13] | [17]

CCOC(=O)C1OC1c1ccccc1 (stereo not given)
inactive: [1] | [2] | [3] | [4] | [5] | [6] | [7] | [8] | [10] | [11] | [12] | [13] | [17]

OC[C@@H](O)[C@@H](O)[C@H](O)[C@@H](O)CO
inactive: [1] | [2] | [3] | [4] | [5] | [6] | [7] | [8] | [9] | [10] | [11] | [12] | [13]

Oc1ccc2ccccc2c1N=Nc1ccccc1
inactive: [1] | [2] | [3] | [4] | [5] | [6] | [7] | [8] | [9] | [10] | [11] | [12] | [13]
